Compound activity (PubChem BioAssay)
Compounds with a hit are over-represented: about 3% of the library has one in this group of screens.
PTAP TSG101 blk – blocks PTAP/TSG101 interaction to inhibit HIV-1 budding | Q99816 | Fluorescence polarization, FITC-PTAP peptide / Tsg101 binding | Potency, µM (doses to about 115 µM), without a hit: at the highest dose activity change, negative = inhibition, actives largely listed as inhibitors | 340,000 tested, under 10 active | AID 493005; active = well fitted inhibition curve with a large enough effect in the main read-out, with a control signal flat, not every such curve was filed as active; inconclusive = small, poorly fitted or top-dose-only effect, or effect the other way, or a change in a side signal; inactive = no such curve, though single readings can be large or run the other way; also: % of control where 0% means no effect
Target sequence (Q99816 whole entry, looked up): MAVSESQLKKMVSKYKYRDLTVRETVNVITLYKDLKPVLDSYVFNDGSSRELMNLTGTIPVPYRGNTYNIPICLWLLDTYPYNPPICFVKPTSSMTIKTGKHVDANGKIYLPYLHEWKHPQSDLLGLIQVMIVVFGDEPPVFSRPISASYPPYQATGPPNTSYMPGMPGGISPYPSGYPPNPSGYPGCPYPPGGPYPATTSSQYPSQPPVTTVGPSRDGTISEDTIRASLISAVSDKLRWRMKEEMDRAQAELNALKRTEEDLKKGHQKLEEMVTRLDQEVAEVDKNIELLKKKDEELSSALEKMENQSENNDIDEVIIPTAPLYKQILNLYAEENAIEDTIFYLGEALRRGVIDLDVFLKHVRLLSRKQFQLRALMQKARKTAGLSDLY
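Fluorescence anisotropy tracks displacement of a FITC-tagged PTAP peptide (50 nM) from the Tsg101 binding domain (10 uM), following a 20 min room-temperature incubation at pH 7.5.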
PLK1 PBD inh – inhibitors of human PLK1 polo-box domain binding; Potency, µM, without a hit: max response, negative = inhibition, usual class: inhibitors; AID 720504; hit rate 2.8% among 360,000; Plk1 PBD binding of FITC phosphopeptide, fluorescence polarization; also: series mostly up to about 57 µM; % is scaled to controls: 0 for no effect and ±100 for the full control effect; nearly all actives have a fitted effect of over 65% in size
KAT2A inh – blocks human GCN5L2 histone acetyltransferase; GCN5L2 HAT assay, ThioGlo1 CoA-SH fluorescence; Potency, µM (highest dose often 58.9 µM), without a hit: top-dose activity change, negative = inhibition, actives largely listed as inhibitors; hit rate 0.21% among 390,000; also: % is scaled to controls: 0 for no effect and ±100 for the full control effect
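Titration-based screen in which CoA formation is detected via maleimide probe ThioGlo1 (50uM) turning fluorescent on thiol reaction; substrates H3(1-25) 75uM and acetyl-CoA 70uM, GCN5L2 20nM, 20 min incubation at room temperature.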
VDR inh – vitamin D3 receptor (human) inhibition; VDR-SRC2-3 peptide fluorescence polarization, 2 h; Potency, µM, for inactives: max response, negative = inhibition, hits mostly inhibitors; P11473; hit rate 0.93% among 400,000; also: % is scaled to controls: 0 for no effect and ±100 for the full control effect
Target sequence (P11473 whole entry, looked up): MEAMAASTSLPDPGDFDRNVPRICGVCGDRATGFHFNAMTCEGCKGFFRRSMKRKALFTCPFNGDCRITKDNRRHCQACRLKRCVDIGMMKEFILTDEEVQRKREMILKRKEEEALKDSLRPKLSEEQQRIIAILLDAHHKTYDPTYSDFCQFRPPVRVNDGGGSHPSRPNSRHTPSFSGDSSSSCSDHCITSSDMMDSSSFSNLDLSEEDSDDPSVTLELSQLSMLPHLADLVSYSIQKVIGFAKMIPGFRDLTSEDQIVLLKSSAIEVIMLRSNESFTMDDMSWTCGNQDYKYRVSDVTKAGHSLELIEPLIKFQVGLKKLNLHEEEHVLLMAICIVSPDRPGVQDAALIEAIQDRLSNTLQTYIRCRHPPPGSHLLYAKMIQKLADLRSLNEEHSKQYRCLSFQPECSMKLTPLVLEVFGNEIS
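Compounds are added to VDR with labelled SRC2-3 coactivator peptide and held 2 h at room temperature. Inhibition of the VDR–peptide interaction is then read as a change in fluorescence polarization.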
USP1 inh – blocks the human USP1/UAF1 deubiquitinase complex | O94782 | recombinant USP1/UAF1, Ub-Rhodamine cleavage fluorescence | Potency, µM (titrated, usually from 57.1 µM), for the others: at the top dose activity change, negative = inhibition, most hits filed as inhibitors | hit rate 0.23% among 390,000 | AID 743255; also: % is scaled to controls: 0 for no effect and ±100 for the full control effect; nearly all actives have a fitted effect of over 60% in size
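USP1/UAF1 complex (1 nM) preincubated 15 min at room temperature with compound, then Ub-Rho substrate (150 nM final) added. Kinetic fluorescence at 480/540 nm over 6 reads at 60 s intervals; 50 mM HEPES pH 7.8, 0.5 mM EDTA, 0.1 mg/ml BSA, 1 mM TCEP, 0.01% Tween-20.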
VDR confirm – inhibits human vitamin D receptor, primary hit validation; shares compounds with VDR inh; VDR-coactivator inhibition assay, qHTS confirmation; Potency, µM, actives largely listed as inhibitors; hit rate 89% among 840
VDR FP fluor – confirmation of human VDR-coactivator binding inhibitors, fluorescein label. Potency, µM (doses to about 57.1 µM), inactives show at the highest dose activity change, negative = inhibition, hits mostly inhibitors. hit rate 48% among 840. shares compounds with VDR inh. VDR-coactivator binding, fluorescein fluorescence polarization
VDR bla – inhibits human VDR in beta-lactamase reporter cells; shares compounds with VDR inh; VDR beta-lactamase reporter cells, FRET ratio; cells co-treated with VDR agonist LG190178; Potency, µM (doses to about 46.1 µM), without a hit: top-dose activity change, negative = inhibition, actives largely listed as inhibitors; hit rate 23% among 840; also: % is scaled to controls: 0 for no effect and ±100 for the full control effect
VDR viability – counter-screen for vitamin D receptor inhibitors: cytotoxicity. AID 602204. Potency, µM (top dose mostly 48.3 µM), for the others: at the top dose activity change, negative = cytotoxicity, hits mostly cytotoxic. cytotoxicity counter-screen, cell viability, qHTS. shares compounds with VDR inh. hit rate 18% among 840;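 also: plate controls were DMSO for no effect and high-concentration cycloheximide for full effect; nearly all actives have a fitted effect of over 75% in size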
TbPYK inh – confirmation of Trypanosoma brucei pyruvate kinase inhibitors. shares compounds with PLK1 PBD inh. recombinant TbPYK, Kinase-Glo ATP luminescence. Potency, µM (series often up to 76.9 µM), without a hit: at the highest dose activity change, negative = inhibition, most hits filed as inhibitors. hit rate 67% among 890; also: % is scaled to controls: 0 for no effect and ±100 for the full control effect; nearly all actives have a fitted effect of over 70% in size
TbPYK orthogonal – inhibits T. brucei pyruvate kinase in orthogonal ADP-Glo assay; shares compounds with PLK1 PBD inh; recombinant TbPYK, ADP-Glo luminescence, 60 min; Potency, µM (series often up to 76.9 µM), for the others: top-dose activity change, negative = inhibition, hits mostly inhibitors; hit rate 62% among 890; also: % is scaled to controls: 0 for no effect and ±100 for the full control effect; nearly all actives have a fitted effect of over 75% in size
Active calls of the source: *; ? = inconclusive; . = not tested or not shown; [ ] = dose if it differs, or a comment. Unless noted, calls follow the shape of the dose curve; as a rule, active = well fitted curve in the direction sought with a large enough effect; inconclusive = small, poorly fitted or top-dose-only effect, or another doubt; inactive = no such curve, though single readings can be large; an effect the other way counts as inactive or inconclusive. Potency is read from the fitted curve at half-maximal effect.

SMILES	PTAP TSG101 blk	PLK1 PBD inh	KAT2A inh	VDR inh	USP1 inh	VDR confirm	VDR FP fluor	VDR bla	VDR viability	TbPYK inh	TbPYK orthogonal
O=C(O)CCn1cc(C=C2C(=O)NC(=O)NC2=O)c(-c2ccc(Br)cc2)n1	-2.7%	2.67µM*	-13.2%	-16.1%	-13.3%	.	.	.	.	14.1µM*	28.2µM*
O=C1NC(=O)C(=CCc2ccccc2)C(=O)N1	-2.8%	0.0%	.	?	-7.3%	.	.	.	.	.	.
COc1ccc(S(=O)(=O)N(C)C[C@H]2OCCCC[C@H](C)Oc3ccc(N(C)C)cc3C(=O)N([C@H](C)CO)C[C@@H]2C)cc1	.	-12.3%	.	.	-20.8%	.	.	.	.	11.2µM*	?
O=C1NC(=O)C(=Cc2ccc(-c3ccccc3[N+](=O)[O-])o2)C(=O)N1	-2.8%	1.34µM*	-21.5%	39.8µM*	-5.5%	.	.	.	.	?	?
O=C1NC(=O)C(=Cc2ccc(-c3cc(Cl)ccc3[N+](=O)[O-])o2)C(=O)N1	-5.9%	1.5µM*	-13.3%	79.4µM*	-8.2%	3.36*	25.3%	?	?	7.08µM*	1.12µM*
O=C1NC(=O)C(=Cc2ccsc2)C(=O)N1	-0.1%	6.7µM*	9.0%	-10.1%	-15.9%	.	.	.	.	14.1µM*	?
CC(C)[C@@]1(NC(=O)[C@H]2CC3c4cccc5[nH]cc(c45)C[C@H]3N(C)C2)O[C@@]2(O)C3CCCN3C(=O)[C@@H](Cc3ccccc3)N2C1=O (some centres not stated)	.	.	-23.8%	-0.7%	.	.	.	.	.	.	.
CCOC(=O)c1c(/N=C/C2C(=O)NC(=S)NC2=O)sc2c1CCC2	?	22.6%	0.4%	?	-12.4%	.	.	.	.	?	?
COC(=O)COc1ccc(/C=C2\C(=O)NC(=S)N(c3ccc(C)cc3)C2=O)cc1OC	-8.2%	8.44µM*	-13.3%	25.1µM*	-21.9%	6.7*	?	14.8%	25.7%	?	?
CCOc1cc(C=C2C(=O)NC(=O)NC2=O)cc([N+](=O)[O-])c1O	.	.	-9.0%	.	.	.	.	.	.	.	.
O=C(O)c1ccccc1-c1ccc(C=C2C(=O)N(c3ccccc3)C(=S)N(c3ccccc3)C2=O)o1	0.5%	2.67µM*	?	15.8µM*	-26.2%	3.77*	?	24.4%	3.9%	31.6µM*	39.8µM*
Cc1cc(C)n2nc(SC(C)C(=O)N3CCC4(CC3)OCCO4)nc2n1 (configuration not stated)	.	-1.2%	-2.2%	-7.7%	-19.0%	.	.	.	.	6.2%	-2.0%
O=C1NC(=O)C(=Cc2cc3c(cc2[N+](=O)[O-])OCO3)C(=O)N1	-2.8%	13.4µM*	-9.0%	39.8µM*	-4.5%	.	.	.	.	8.91µM*	?
NS(=O)(=O)c1ccc(-c2ccc(C=C3C(=O)NC(=O)NC3=O)o2)cc1	-4.3%	2.67µM*	-11.8%	44.7µM*	9.8%	?	?	6.3%	-8.8%	1.78µM*	6.31µM*
Cc1ccc(N2C(=O)NC(=O)/C(=C\c3cccn3C(C)(C)C)C2=O)cc1	0.3%	?	-9.6%	-8.4%	-17.0%	.	.	.	.	.	.
CN1C(=O)N(C)C(=O)C2(Sc3ccccc3C2=O)C1=O	-1.6%	5.32µM*	0.3%	35.5µM*	-6.7%	3.36*	3.55µM*	31.3%	-6.5%	5.01µM*	?
COc1cc(OC)c(/C=C2\C(=O)Nc3ccccc32)c(OC)c1	-2.3%	-14.3%	-26.4%	-9.6%	11.2%	.	.	.	.	.	.
O=C1NC(=O)N(c2ccc3c(c2)OCO3)C(=O)/C1=C\c1ccc(N2CCCCC2)o1	?	78.7%	38.2%	-12.3%	-23.8%	.	.	.	.	.	.
CC(C)Nc1ccc(Nc2ccccc2)cc1	-0.4%	?	-16.1%	39.8µM*	-22.7%	?	7.08µM*	?	?	5.01µM*	15.8µM*
O=C1CCC[C@H]2[C@H]3CCCN4CCCC(=CN12)[C@@H]34	.	.	.	-5.9%	.	.	.	.	.	.	.
O=C(O)CCn1cc(C=C2C(=O)NC(=S)NC2=O)c(-c2cccc(Cl)c2)n1	3.2%	4.74µM*	-15.2%	25.1µM*	-10.6%	10.6*	?	13.7%	0.5%	7.08µM*	?
N[C@@]1(C(=O)O)CC[C@H](C(=O)O)C1	.	.	-19.5%[0.501 µM]	9.3%	.	.	.	.	.	.	.
N#Cc1c(/N=C/C2C(=O)NC(=S)NC2=O)sc2c1CCCC2	2.1%	?	-1.1%	?	-15.9%	.	.	.	.	.	.
CN(C)c1ccc(C=C2C(=O)NC(=S)NC2=O)cc1[N+](=O)[O-]	-2.4%	3.77µM*	-15.3%	22.4µM*	-25.7%	13.4*	10µM*	28.2%	-7.6%	4.47µM*	14.1µM*
CN1C(=O)C(=Cc2ccc(-c3cccc(Cl)c3)o2)C(=O)N(C)C1=O	.	.	-12.0%	.	.	.	.	.	.	.	.
C[C@H]1[C@@H](O)[C@@H](C)/C=C\C=CCC\C=C/C=C\C=C/C=C[C@@H](O[C@H]2O[C@@H](C)[C@@H](O)[C@@H](N)[C@@H]2O)C[C@@H]2O[C@@](O)(C[C@@H](O)[C@H]2C(=O)O)C[C@@H](O)[C@@H](O)CC[C@@H](O)C[C@@H](O)C[C@@H](O)CC(=O)O[C@H]1C	.	.	-7.1%[21.4 µM]	-1.1%	.	.	.	.	.	.	.
CN1C(=O)NC(=O)/C(=C/c2ccc([N+](=O)[O-])s2)C1=O	-5.3%	2.67µM*	-1.2%	44.7µM*	25.1µM*	8.44*	?	10.5%	?	5.01µM*	11.2µM*
F/C(COc1ccc2c(c1)[nH]c1ccccc12)=C1/CN2CCC1CC2	.	.	-10.6%	17.2%	.	.	.	.	.	.	.
